About 79,000 compounds went through this panel and 15% of them were active in at least one assay; those are over-represented in the sample as a whole. Active and inactive are the calls of the source. Cut-off read from the data, not from the text of the source: active = growth inhibition above about 70%; inactive = the rest.
assay: NCI Yeast Anticancer Drug Screen. Data for the sgs1 mgt1 strain (AID 161);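 note: 0% = growth of cultures given vehicle only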; details: S. cerevisiae sgs1 mgt1 strain, at 50.0 µM, stronger effect = higher value
Experimental: Growth inhibition of yeast strains with defined genetic alterations is measured as a screen for potential anti-cancer activity. Selected strains with alterations in DNA damage repair or cell cycle control were exposed to compounds and growth inhibition was measured relative to vehicle treated controls. The strain used in this assay is sgs1 mgt1

**Q.** With CN(C)c1ccc(N=Nc2ccc3nc[nH]c3c2)cc1 as the compound, how does the growth inhibition read?
**A.** Its growth inhibition is 42% (inactive).

**Q.** Which growth inhibition does the source give for CCCCCCCCCCCCCCCCOCC(COP(=O)(O)OCC1OC(n2cc(CC)c(=O)[nH]c2=O)CC1O)OC(=O)CCCCCCCCCCCCCCC (stereo not given) here?
**A.** The growth inhibition was 5.25% (inactive).

**Q.** Which growth inhibition does the source give for CC(=O)c1ccc2c(ccc3ccccc32)c1O here?
**A.** Its growth inhibition is -3.65% (inactive).

**Q.** For N#CC1=C2CCCC(C#N)=C2CCC1, which growth inhibition is on record?
**A.** The growth inhibition was -4.55% (inactive).

**Q.** For CC1=CC(C)(C)NC(=S)N1C1CCCCC1, which growth inhibition is on record?
**A.** The growth inhibition was 6.3% (inactive).

**Q.** For Cc1oc(C)c2c(N=Nc3ccc([N+](=O)[O-])cc3[N+](=O)[O-])c3ccccc3c(O)c12, which growth inhibition is on record?
**A.** The growth inhibition was 11.4% (inactive).

**Q.** Which growth inhibition does the source give for CC(CCl)CC#N (stereo not given) here?
**A.** Its growth inhibition is 7.9% (inactive).

**Q.** With CC1=Nc2c(ccc3c2C(=O)c2ccccc2C3=O)NC(c2ccncc2)C1 (stereo not given) as the compound, how does the growth inhibition read?
**A.** Its growth inhibition is 47.6% (inactive).

**Q.** Which growth inhibition does the source give for COC(=O)CCN(C)c1ccccc1 here?
**A.** The growth inhibition was -3.75% (inactive).

**Q.** Which growth inhibition does the source give for Cc1ccc(S(=O)(=O)Nc2ccc(C(=O)Cl)cc2)cc1 here?
**A.** Its growth inhibition is 23.5% (inactive).

**Q.** With O=C1Cc2c(c3ccccc3c3ccccc23)C1 as the compound, how does the growth inhibition read?
**A.** The growth inhibition was -4.1% (inactive).

**Q.** With CSc1nc(Cl)nc2[nH]ncc12 as the compound, how does the growth inhibition read?
**A.** Its growth inhibition is 1.1% (inactive).

**Q.** Which growth inhibition does the source give for O=C(O)CSc1ncccc1[N+](=O)[O-] here?
**A.** Its growth inhibition is -6.05% (inactive).

**Q.** With O=C(CN1C(=O)c2cccc3c(Br)ccc(c23)C1=O)c1ccc(Cl)cc1 as the compound, how does the growth inhibition read?
**A.** The growth inhibition was 5.85% (inactive).

**Q.** For CCOC12CC(OC(=O)N1)C(C)C1OC1(C)C(OC(=O)C(C)N(C)C(C)=O)CC(=O)N(C)c1cc(cc(OC)c1Cl)C/C(C)=C/C=CC2OC (stereo not given), which growth inhibition is on record?
**A.** Its growth inhibition is -30.9% (inactive).

**Q.** Which growth inhibition does the source give for O=C(O)c1ccc(/C=N/NC(=O)C(O)(c2ccccc2)c2ccccc2)cc1 here?
**A.** Its growth inhibition is -18.9% (inactive).

**Q.** Which growth inhibition does the source give for Cc1ccccc1NCC(C)O (stereo not given) here?
**A.** Its growth inhibition is -5.9% (inactive).

**Q.** For Cn1c(=O)c2c(nc3n(C)c(=O)c4ccccc4n23)n(C)c1=O, which growth inhibition is on record?
**A.** The growth inhibition was -8.15% (inactive).

**Q.** With C=CCNC(=S)Nc1cccc(OC(=O)NC2CCCCC2)c1 as the compound, how does the growth inhibition read?
**A.** Its growth inhibition is 3.75% (inactive).

**Q.** Which growth inhibition does the source give for CNC(=O)NC1C(O)COC(OC)C1O (stereo not given) here?
**A.** The growth inhibition was -0.6% (inactive).

**Q.** For COc1ccc(-c2c3c(nc4nc(SCC(=O)c5ccc(Br)cc5)nc(N)c24)CCCC3)cc1OC, which growth inhibition is on record?
**A.** The growth inhibition was -27.9% (inactive).

**Q.** For COC(=O)c1ccc(/C=C(\c2ccc([N+](=O)[O-])o2)S(=O)(=O)c2ccc(NC(C)=O)cc2)o1, which growth inhibition is on record?
**A.** Its growth inhibition is 90.8% (active).

**Q.** With O=C(Nc1ccccc1)c1cc([N+](=O)[O-])cc([N+](=O)[O-])c1 as the compound, how does the growth inhibition read?
**A.** Its growth inhibition is 15.3% (inactive).

**Q.** For NC(=O)OCc1c(-c2ccccc2)nn(-c2ccccc2)c1COC(N)=O, which growth inhibition is on record?
**A.** Its growth inhibition is -18.5% (inactive).

**Q.** With COc1ccc2c(CCn3ccccc3=O)cccc2c1 as the compound, how does the growth inhibition read?
**A.** The growth inhibition was 7.55% (inactive).

**Q.** Which growth inhibition does the source give for N#Cc1c(Cl)cccc1N1CCSCC1 here?
**A.** Its growth inhibition is 15.3% (inactive).

**Q.** Which growth inhibition does the source give for CO[Si](C)(C)OC here?
**A.** Its growth inhibition is -7.15% (inactive).

**Q.** Which growth inhibition does the source give for Nc1ccc(N=Nc2c(S(=O)(=O)O)cc3cc(S(=O)(=O)O)cc(O)c3c2O)cc1 here?
**A.** The growth inhibition was -29.5% (inactive).

**Q.** Which growth inhibition does the source give for O=C(Cl)/C=C/c1ccccc1 here?
**A.** The growth inhibition was 27.9% (inactive).

**Q.** With CC1SCC(=O)N1c1nncs1 (stereo not given) as the compound, how does the growth inhibition read?
**A.** The growth inhibition was -51.9% (inactive).

**Q.** Which growth inhibition does the source give for Nc1cccc2c(=O)[nH][nH]c(=O)c12 here?
**A.** The growth inhibition was 23.9% (inactive).

**Q.** For CCOC(=O)CC(C(=O)OCC)C(C(=O)OCC)C(=O)OCC (stereo not given), which growth inhibition is on record?
**A.** The growth inhibition was 19.6% (inactive).

**Q.** With CC1=C/C(=N/NS(=O)(=O)c2ccc(C)cc2)CC(C)(C)C1 as the compound, how does the growth inhibition read?
**A.** Its growth inhibition is 11.8% (inactive).

**Q.** With CC(=O)c1ccc(OC(=O)Nc2ccc(Cl)cc2)cc1 as the compound, how does the growth inhibition read?
**A.** Its growth inhibition is 23.9% (inactive).

**Q.** Which growth inhibition does the source give for CC(=O)/C=C1/NC(C(=O)c2ccccc2)=CNC1c1ccccc1 (stereo not given) here?
**A.** The growth inhibition was 20.6% (inactive).

**Q.** With COc1cc2c(cc1OC)C(c1ccccc1CCCCl)=NCC2 as the compound, how does the growth inhibition read?
**A.** Its growth inhibition is -25.1% (inactive).

**Q.** With CCC(CC)C(=O)OCCOc1ccccc1 as the compound, how does the growth inhibition read?
**A.** Its growth inhibition is 3.95% (inactive).

**Q.** Which growth inhibition does the source give for COC(=O)/C(C#N)=C\n1c(=S)[nH]c2ccccc21 here?
**A.** Its growth inhibition is -16.4% (inactive).

**Q.** For CC1=CC2OC3C(OC(=O)c4ccccc4)C(OC(=O)c4ccccc4)C(C)(C2(COC(=O)c2ccccc2)CC1)C31CO1 (stereo not given), which growth inhibition is on record?
**A.** The growth inhibition was 1.55% (inactive).

**Q.** Which growth inhibition does the source give for CC(c1ccccc1)C(C)(C)O (stereo not given) here?
**A.** Its growth inhibition is 27% (inactive).

Reference: PubChem BioAssay (NCI)
